# Source: PubChem
# Hits are enriched below; roughly 7.3% of the tested compounds scored in any of these assays.
# NPC1 prom act: activates the NPC1 promoter. Huh7 NPC1 promoter luciferase reporter, 24 h. Potency, µM (doses to about 9.22 µM), for the others: at the highest dose activation, most hits filed as activators. 320,000 tested, 2.4% active; further: % of control where 0% means no effect; nearly all actives have a fitted effect of over 60% in size
#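 Compounds in DMSO were transferred onto Huh7 NPC1-luciferase reporter cells pre-incubated 2 h; after 24 h at 37 °C, Amplite reagent was dispensed and luminescence recorded 10 min later.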
# ELG1 genotoxic: inducers of genotoxicity in HEK293T ELG1-luciferase cells; HEK293T ELG1-luciferase reporter, luminescence, 16 h; Potency, µM (highest dose often 46 µM), for inactives: at the top dose activity change, positive = activation, actives largely listed as activators; 330,000 tested, 1.3% active; AID 504466; further: % of control where 0% means no effect; nearly all actives have a fitted effect of over 60% in size
#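 16 hr compound incubation (37 °C, 5% CO2) of HEK293T cells carrying luciferase-tagged ELG1; luciferase then measured by ONE-Glo luminescence after 30 min at RT.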
# FLuc modulator: counter-screen for miR-21 project: firefly luciferase inhibitors or activators; purified FLuc, Km substrates, luminescence inhibition; Potency, µM (series often up to 57.5 µM), inactives show at the highest dose activity change, negative = inhibition, most hits filed as inhibitors; 360,000 tested, 6.9% active;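 further: plate controls were vehicle for no effect and reference inhibitor for full effect; nearly all actives have a fitted effect of over 55% in size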
# Target sequence (P08659 whole entry, looked up): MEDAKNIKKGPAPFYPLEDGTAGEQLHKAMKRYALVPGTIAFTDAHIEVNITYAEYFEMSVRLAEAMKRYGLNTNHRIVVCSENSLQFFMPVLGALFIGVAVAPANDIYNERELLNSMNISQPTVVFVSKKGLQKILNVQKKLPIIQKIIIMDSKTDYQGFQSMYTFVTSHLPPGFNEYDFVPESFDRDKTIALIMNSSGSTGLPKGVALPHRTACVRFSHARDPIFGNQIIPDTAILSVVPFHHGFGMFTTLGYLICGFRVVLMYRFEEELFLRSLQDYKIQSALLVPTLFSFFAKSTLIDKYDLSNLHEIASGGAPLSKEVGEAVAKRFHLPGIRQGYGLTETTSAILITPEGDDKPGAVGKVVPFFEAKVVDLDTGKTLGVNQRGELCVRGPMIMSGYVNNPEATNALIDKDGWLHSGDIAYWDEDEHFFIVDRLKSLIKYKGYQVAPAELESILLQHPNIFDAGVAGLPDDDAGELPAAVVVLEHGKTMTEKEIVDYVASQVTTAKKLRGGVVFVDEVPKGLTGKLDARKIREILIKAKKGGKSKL
#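 Purified P. pyralis luciferase (10nM final) with 10uM D-luciferin and 10uM ATP (Km levels) in 50mM Tris acetate pH 7.5, 10mM Mg acetate, 0.01% Tween-20, 0.05% BSA; qHTS 6-point titration, ~60 µM downward; luminescence read.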
# Rab9 promoter act: Rab9 promoter activation | Potency, µM (series often up to 9.22 µM), for the others: at the top dose activation, negative = inhibition, most hits filed as activators | Huh7 Rab9 promoter-luciferase reporter, luminescence, 24 h | 320,000 tested, 2.8% active; further: % of control where 0% means no effect; nearly all actives have a fitted effect of over 60% in size
#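 Huh7 cells stably carrying a Rab9 promoter-luciferase reporter, 1500 cells per well in OP-MEM I with 10% FBS, treated with compound 24 hours at 37C. Luciferase activity read by luminescence after 10 minutes with Amplite reagent.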
# SMN2 splice enh: enhancers of SMN2 splice variant expression; HEK293 SMN2-luciferase splicing reporter, luminescence, 30-36 h; Potency, µM (doses to about 46.1 µM), inactives show top-dose activity change, positive = activation, hits mostly activators; 210,000 tested, 2.8% active; further: % of control where 0% means no effect; nearly all actives have a fitted effect of over 55% in size
#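 HEK293 cells carry an SMN2 […]–luciferase reporter in which exon 7 inclusion puts luciferase in frame. Cells were plated 10-12 h before compound addition, then incubated 30-36 h at 37C. ONE-Glo luminescence was read; sodium butyrate at 4.5 mM final served as control.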
# uPA generation: cell surface uPA generation inhibition | cell surface uPA generation assay, qHTS | Potency, µM (series often up to 38.3 µM), for the others: top-dose activity change, negative = inhibition, actives largely listed as inhibitors | 330,000 tested, 0.31% active; active means well fitted inhibition curve with a large enough effect; inconclusive means small, poorly fitted or top-dose-only effect; inactive means no such curve, though single readings can be large or run the other way; tested in mouse RAW 264.7 cells; further: on the % scale 0 is the no-effect control and ±100 the full control effect; nearly all actives have a fitted effect of over 55% in size
# * marks the source's active call; other numbers are inactive results; ? = inconclusive; nt = no result given; [ ] = another dose, or the depositor's remark. Unless noted, the call rests on the fitted dose curve; in most records, active means well fitted curve in the direction sought with a large enough effect; inconclusive means small, poorly fitted or top-dose-only effect, or another doubt; inactive means no such curve, though single readings can be large; an effect the other way counts as inactive or inconclusive. Potency means the concentration at half of the fitted maximal effect.
SMILES,NPC1 prom act,ELG1 genotoxic,FLuc modulator,Rab9 promoter act,SMN2 splice enh,uPA generation
CCN(CC(=O)Nc1ccc(NC(C)=O)cc1)C(=O)c1ccc2c(c1)S(=O)(=O)N=C1CCCCCN12,0.4%,-9.7%,10.7µM*,-1.4%,nt,-4.8%
O=C(CC1CCCC1)Nc1ccc2c(c1)CCC2,2.51µM*,?,13.5µM*,3.55µM*,?,9.6%
O=c1nc2sc3ccccc3n2c(=O)n1-c1ccc(Cl)c(Cl)c1,nt,nt,-4.0%,nt,1.5%,nt
COc1ccc(-n2ncc(C(=O)N3CCc4ccccc4C3)c2C2CCN(C(=O)OC(C)(C)C)CC2)cc1,nt,nt,1.0%,nt,nt,nt
O=C(NCCc1ccc(Cl)cc1)c1ccc2nccnc2c1,2.24µM*,15.8%,10.7µM*,3.98µM*,nt,-5.4%
Cc1ccc(S(=O)(=O)N/N=C/c2ccc(O)cc2O)cc1[N+](=O)[O-],-1.6%,-2.2%,-21.2%,-2.3%,nt,2.3%
COc1cccc([C@@H]2Oc3ccc(OC)cc3C(=O)[C@H]2OC(=O)NS(=O)(=O)c2ccc(C)cc2)c1,nt,nt,nt,nt,11.2µM*,nt
CCOc1ccc(NCC(=O)N/N=C/C=C/c2ccccc2)cc1,2.3%,2.9%,13.5µM*,-3.1%,-3.8%,-22.8%
O=C(O)c1c(-c2ccccc2)oc2ccc(OCc3ccc(Cl)c(Cl)c3)cc12,nt,nt,15.1µM*,nt,15.5%,nt
CNC(=O)c1cc2c(n(-c3ccc(C)cc3)c1=O)CC(C)(C)CC2=O,nt,nt,-1.6%,nt,-4.6%,nt
Cc1ccc(NC(=O)c2ccsc2)cc1NS(C)(=O)=O,-5.3%,2.2%,-2.7%,-2.7%,nt,5.7%
O=S(=O)(Nc1ccc(Cl)cn1)c1ccc2c(c1)OCCO2,-1.7%,1.8%,-0.2%,1.9%,nt,-2.6%
Cc1ccc(C(=O)NNC(=O)c2ccco2)cc1,?,?,16.9µM*,?,12.6µM*,-2.8%
Cc1cc(C)c2c(N)c(C(=O)Nc3ncc(C)s3)sc2n1,-10.3%,?,0.0953µM*,?,-55.5%,-16.2%
O=C(NCCC1=CCCCC1)c1cc(COc2c(F)cccc2F)on1,-1.6%,4.8%,-13.7%,4.7%,nt,-9.4%
CC1Cn2c(C(=O)NCc3cccc(Br)c3)cc3cccc(c32)S1 (centres undefined),nt,nt,6.3%,nt,nt,nt
COc1ccccc1/C=C/C=C1\Oc2c(ccc(O)c2CN(C)C)C1=O,2.2%,1.6%,3.01µM*,1.8%,nt,1.6%
C/C(=N/Oc1nc(C)cc(C)n1)c1ccc(Cl)cc1Cl,-1.0%,-0.6%,7.0%,-0.9%,-14.1%,5.5%
CCOc1ccc(N2C(=O)c3ccccc3NC2(C)CC)cc1 (centres undefined),?,?,nt,3.55µM*,nt,?
COc1ccc(/C=C(\C#N)C(=O)NCCc2ccccc2)cc1OCc1ccccc1,3.7%,-3.2%,-0.9%,-5.9%,-11.7%,-7.8%
COc1cc(-c2nnc(SCC3(c4ccccc4)OCCO3)o2)cc(OC)c1OC,5.6%,-12.8%,-10.2%,-13.5%,-27.1%,-5.6%
CCn1c(=O)n(-c2ccc3c(c2)OCO3)c2nc(-c3ccc(C(C)C)cc3)nc(C(N)=O)c21,nt,nt,-5.1%,nt,10.6%,nt
COCc1nn2c(N)c(-c3ccccc3)cnc2c1-c1ccccc1,2.82µM*,?,0.849µM*,2.82µM*,nt,-7.5%
CC1CCN(C(=O)COC(=O)c2cccc(S(=O)(=O)N(C)c3ccccc3)c2)CC1,-0.8%,-0.6%,10.7µM*,3.7%,nt,4.8%
CC(=O)Cc1nsc(NC(=O)c2ccc(-c3ccc(Cl)c(C(F)(F)F)c3)o2)n1,6.3%,-1.3%,?,-0.6%,-5.6%,7.9%
O=C(N/N=C/C=C/c1ccccc1)c1n[nH]c2c1CCC2,2.0%,?,-5.0%,-1.6%,-4.8%,-14.6%
Cc1nn(-c2ccccc2)c(Cl)c1/C=N/NC(=O)c1ccccc1F,?,?,8.49µM*,2.24µM*,nt,-7.3%
O=C(Nc1ccc(F)cc1)c1ccccc1,?,?,23.9µM*,?,19.1%,-7.8%
Nc1ncc(S(=O)(=O)NCc2ccccc2F)cn1,nt,nt,-0.7%,nt,nt,nt
